Source: PubChem BioAssay (NCI)
Compounds without any hit were thinned out: in the full panel of roughly 79,000, 15% have a hit. Activity calls are given as the source filed them. No stated cut-off is given here; in the data, active means growth inhibition above about 70%; inactive means the rest.

Experiment: NCI Yeast Anticancer Drug Screen. Data for the mlh1 rad18 strain (AID 175)
Conditions: S. cerevisiae mlh1 rad18 strain growth inhibition; at 50.0 µM; active compounds read high
Summary of the method: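 Yeast w/ defined DNA-repair lesions; compound exposure; growth vs vehicle controls → % inhibition.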
For `CCCCC#C[I+]c1ccccc1`, the growth inhibition was 89.3% (active).
For `CCOC(=O)C1C(c2cccc(OC)c2O)c2cc3c(cc2OC1(C)N1CCCC1)OCO3` (configuration not stated), the growth inhibition was 50.5% (inactive).
In the case of `Nc1ncnc2nn(C3OC(CO)C(O)C3O)nc12` (configuration not stated), the growth inhibition was -4.75% (inactive).
For `Nc1nc(-c2ccc3c(c2)Sc2ccccc2O3)cs1`, the growth inhibition was 93.7% (active).
In the case of `O=C1C=CC(Nc2cccc([N+](=O)[O-])c2)C1Nc1cccc([N+](=O)[O-])c1` (configuration not stated), the growth inhibition was 91.7% (active).
For `O=C(CC(=O)c1ccccc1)CC(=O)c1ccccc1`, the growth inhibition was 84% (active).
In the case of `Fc1ccc(CSC(=S)Nc2ccc(Br)cc2)cc1`, the growth inhibition was 95.5% (active).
In the case of `Cc1cc([N+](=O)[O-])c2nnnn2c1`, the growth inhibition was 34% (inactive).
In the case of `CN(c1ccc(C(N)=O)cc1)c1c(O)c2ccccc2[nH]c1=O`, the growth inhibition was 15.5% (inactive).
For `O=C(/C=C\c1cccc2ccccc12)c1ccccn1`, the growth inhibition was 99% (active).
For `COc1ccc2c(c1)CCc1c(CO)c(COC(=O)NC(C)C)n(C)c1-2`, the growth inhibition was 88.8% (active).
For `O=C1CC(O)CC(=O)C1=C(O)CCCCCCCCCCc1ccccc1` (configuration not stated), the growth inhibition was 65.8% (inactive).
For `CC1CCN(CCCOC(=O)c2ccccc2)CC1`, the growth inhibition was 55% (inactive).
In the case of `Cc1ccc(S(=O)(=O)OC2COC3C(OS(=O)(=O)c4ccc(C)cc4)COC23)cc1` (configuration not stated), the growth inhibition was 4% (inactive).
In the case of `Cc1nn(C(=S)S)c(C)c1N=Nc1cccc(F)c1`, the growth inhibition was 90% (active).
With `O=C1C(=Cc2ccccc2O)N=C(c2ccccc2)N1n1c(-c2ccccc2)nc2ccccc2c1=O` the growth inhibition was 73.3% (active).
With `O=C1/C(=C/c2ccccc2)CNC/C1=C\c1ccccc1` the growth inhibition was 99.2% (active).
